# Results as given in PubChem BioAssay (EPA / NIEHS).
# Where “and” joins values, the source holds several entries; their conditions need not be identical. Equal entries are not always repeated. Records with an inconclusive call do not appear. Some compounds were tested as several samples or in several runs, with calls that do not always agree. Calls of active or inactive are those of the source. How the source made its calls, unless noted: active means hit-call score of the fitted dose curve at least 0.9, where 1 is the maximum; inactive means score below 0.9.
# Assays:
# [1] = read-out: Interleukin-8 (IL8), CXCL8 (gene 3576); experiment: BSK_3C_IL8: BioMAP Diversity Plus: 3C Assay for Interleukin-8 (IL8) Biomarker Activity (AID 2283020); details: primary human endothelial cells (HUVEC); actives raise or lower the signal
# In short: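 IL-8 was measured by ELISA in HUVEC cultures 24 h after chemical dosing, with gain or loss of signal fitted relative to DMSO. Parallel SRB total-protein staining tracked overt cytotoxicity.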
# [2] = read-out: Monokine induced gamma interferon (MIG), CXCL9 (gene 4283); experiment: BSK_3C_MIG: BioMAP Diversity Plus: 3C Assay for Monokine induced gamma interferon (MIG) Biomarker Activity (AID 2283021); details: primary human endothelial cells (HUVEC); actives raise or lower the signal;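 on AC50: MIG protein level measured by immunoassay in the treated endothelial cultures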
# In short: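 ELISA measurement of MIG in human umbilical vein endothelial cells 24 h after treatment. Cytotoxicity tracked by SRB staining in parallel cultures; gain or loss of signal fitted relative to DMSO.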
# [3] = read-out: Matrix Metallopeptidase 1 (MMP1), MMP1 (gene 4312); experiment: BSK_BE3C_MMP1: BioMAP Diversity Plus: BE3C Assay for Matrix Metallopeptidase 1 (MMP1) Biomarker Activity (AID 2283024); details: primary human bronchial epithelial cells; actives raise or lower the signal
# In short: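 ELISA measurement of MMP-1 after 24 h compound exposure of primary human bronchial epithelial cells. Changes in either direction fitted relative to DMSO; parallel SRB staining checked overt cytotoxicity.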
# [4] = BSK_3C_Vis: BioMAP Diversity Plus: 3C Assay for Morphology Visualization (AID 2283025); details: primary human endothelial cells (HUVEC);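 further: fitted both ways so gain or loss versus DMSO counts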;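 on AC50: light microscopy image of cell morphology used as background control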
# In short: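 Light-microscopy visualization of HUVEC cultures at 24 h post-treatment, with DMSO as baseline for bidirectional fitting.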
# [5] = read-out: Pselectin, SELP (gene 6403); experiment: BSK_4H_Pselectin: BioMAP Diversity Plus: 4H Assay for Pselectin Biomarker Activity (AID 2283026); details: primary human endothelial cells (HUVEC); actives raise or lower the signal
# In short: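 ELISA of surface P-selectin on HUVEC, 24 h after dosing, with parallel SRB staining (0.1% after 10% TCA fixation, 560 nm) for overt cytotoxicity. Activity fitted in both directions relative to DMSO.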
# [6] = BSK_4H_SRB: Viability Assessment in the BioMAP Diversity Plus: 4H Assay (AID 2283027); details: primary human endothelial cells (HUVEC);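 further: cells exposed to compound for 24 h before staining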;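 on AC50: curves fitted both ways versus DMSO so AC50 may be loss or gain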
# In short: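 Cytotoxicity readout: sulforhodamine B (0.1%) staining of total protein after 10% TCA fixation, measured at 560 nm in human umbilical vein endothelium at 24 h. DMSO set the baseline; fitting was bidirectional.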
# [7] = read-out: Thrombomodulin, THBD (gene 7056); experiment: BSK_3C_Thrombomodulin: BioMAP Diversity Plus: 3C Assay for Thrombomodulin Biomarker Activity (AID 2283029); details: primary human endothelial cells (HUVEC); actives raise or lower the signal
# In short: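 ELISA measurement of thrombomodulin on HUVEC surface 24 h after chemical dosing; activity fitted in both directions relative to DMSO vehicle.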
# [8] = read-out: Urokinase-type plasminogen activator receptor (uPAR), PLAUR (gene 5329); experiment: BSK_4H_uPAR: BioMAP Diversity Plus: 4H Assay for Urokinase-type plasminogen activator receptor (uPAR) Biomarker Activity (AID 2283030); details: primary human endothelial cells (HUVEC); actives raise or lower the signal
# In short: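 Primary human umbilical vein endothelial cells were exposed to chemical for 24 h before cell-surface uPAR was quantified by ELISA. Activity was fitted bidirectionally against the DMSO negative control baseline.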
# [9] = read-out: Vascular endothelial growth factor receptor 2 (Homo sapiens) (UniProt P35968); experiment: BSK_4H_VEGFRII: BioMAP Diversity Plus: 4H Assay for Vascular endothelial growth factor receptor 2 (VEGFR2) Biomarker Activity (AID 2283031); details: primary human endothelial cells (HUVEC); actives raise or lower the signal;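 on AC50: cell-surface VEGFR2 protein level quantified by ELISA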
# In short: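 Primary human umbilical vein endothelial cells in the BioMAP 4H system were dosed with test chemical, and 24 h later VEGFRII was measured by ELISA. Activity was fitted bidirectionally against DMSO as negative control and baseline.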
# [10] = read-out: Human Leukocyte Antigen - DR isotype (HLADR), HLA-DRA (gene 3122); experiment: BSK_BE3C_HLADR: BioMAP Diversity Plus: BE3C Assay for Human Leukocyte Antigen - DR isotype (HLADR) Biomarker Activity (AID 2283032); details: primary human bronchial epithelial cells; actives raise or lower the signal
# In short: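 Cell-surface HLA-DR ELISA readout at 24 h after dosing in the BE3C primary human lung bronchial epithelial system; gain or loss of signal against DMSO, with parallel sulforhodamine B staining of total protein for overt cytotoxicity.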
# [11] = read-out: Vascular cell adhesion molecule 1 (VCAM1), VCAM1 (gene 7412); experiment: BSK_4H_VCAM1: BioMAP Diversity Plus: 4H Assay for Vascular cell adhesion molecule 1 (VCAM1) Biomarker Activity (AID 2283033); details: primary human endothelial cells (HUVEC); actives raise or lower the signal;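 on outcome: cell-surface VCAM-1 protein measured by ELISA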
# In short: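 VCAM-1 ELISA read 24 h after chemical dosing of HUVEC in the BioMAP 4H system, with gain or loss of signal fitted relative to DMSO. Parallel SRB staining (560 nm) checked overt cytotoxicity.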
# [12] = read-out: Interferon-gamma inducible Protein 10 (IP10), CXCL10 (gene 3627); experiment: BSK_BE3C_IP10: BioMAP Diversity Plus: BE3C Assay for Interferon-gamma inducible Protein 10 (IP10) Biomarker Activity (AID 2283034); details: primary human bronchial epithelial cells; actives raise or lower the signal
# In short: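 IP-10 quantified by ELISA in human primary bronchial epithelial cell cultures at 24 hours post-dosing. Gain or loss of signal fitted relative to DMSO; parallel SRB staining assessed overt cytotoxicity.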
# [13] = read-out: Transforming growth factor beta 1 (TGFb1), TGFB1 (gene 7040); experiment: BSK_BE3C_TGFb1: BioMAP Diversity Plus: BE3C Assay for Transforming growth factor beta 1 (TGFb1) Biomarker Activity (AID 2283036;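 on outcome: TGF-b1 protein level measured by ELISA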); details: primary human bronchial epithelial cells; actives raise or lower the signal
# In short: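 ELISA readout of TGF-b1 from human lung bronchial epithelial primary cells, taken 24 h post-treatment. Gain or loss of signal fitted relative to DMSO baseline, with parallel SRB staining for overt cytotoxicity.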
# [14] = read-out: Plasminogen activator inhibitor-1 (PAI1), SERPINE1 (gene 5054); experiment: BSK_BE3C_PAI1: BioMAP Diversity Plus: BE3C Assay for Plasminogen activator inhibitor-1 (PAI1) Biomarker Activity (AID 2283037); details: primary human bronchial epithelial cells; actives raise or lower the signal
# In short: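 PAI-1 was measured by ELISA in human primary bronchial epithelial cultures 24 h after chemical dosing, with cytotoxicity checked by SRB total-protein staining in parallel cultures. Activity was fitted in both directions relative to DMSO.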
# [15] = read-out: urokinase plasminogen activator (uPA), PLAU (gene 5328); experiment: BSK_BE3C_uPA: BioMAP Diversity Plus: BE3C Assay for urokinase plasminogen activator (uPA) Biomarker Activity (AID 2283038); details: primary human bronchial epithelial cells; actives raise or lower the signal;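 on outcome: uPA protein level quantified by ELISA in cell cultures; uPA read one day after compound addition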
# In short: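 Human primary bronchial epithelial cells were exposed to chemical for 24 h, then uPA levels were measured by ELISA. Responses were fitted bidirectionally against DMSO as negative control and baseline. Parallel SRB staining of total protein gauged overt cytotoxicity.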
# [16] = read-out: Urokinase-type plasminogen activator receptor (uPAR), PLAUR (gene 5329); experiment: BSK_BE3C_uPAR: BioMAP Diversity Plus: BE3C Assay for Urokinase-type plasminogen activator receptor (uPAR) Biomarker Activity (AID 2283039); details: primary human bronchial epithelial cells; actives raise or lower the signal;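 on outcome: cells exposed to compound for one day before measurement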
# In short: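 uPAR levels were measured by ELISA after 24 h compound treatment of primary human bronchial epithelial cells, fitted in both directions relative to DMSO. Parallel SRB staining served as the cytotoxicity read-out.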
# [17] = read-out: Monokine induced gamma interferon (MIG), CXCL9 (gene 4283); experiment: BSK_BE3C_MIG: BioMAP Diversity Plus: BE3C Assay for Monokine induced gamma interferon (MIG) Biomarker Activity (AID 2283035); details: primary human bronchial epithelial cells; actives raise or lower the signal;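 on outcome: MIG protein measured by ELISA in BE3C cultures after 24 h of dosing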
# In short: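 hu bronchial epithelial 1° cells, 24 h cpd; MIG by ELISA; bidirectional fit, DMSO = baseline.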
# [18] = target: human Vitamin D Receptor (VDR), VDR (gene 7421) (UniProt P11473); experiment: ATG_VDR_TRANS: Attagene TRANS-FACTORIAL HepG2 Assay for human Vitamin D Receptor (VDR) (AID 2283022; active means hit-call score of the fitted dose curve at least 0.9, where 1 is the maximum)
# human Vitamin D Receptor (VDR), VDR (gene 7421), sequence (P11473 whole entry, looked up, the tested form may be a part): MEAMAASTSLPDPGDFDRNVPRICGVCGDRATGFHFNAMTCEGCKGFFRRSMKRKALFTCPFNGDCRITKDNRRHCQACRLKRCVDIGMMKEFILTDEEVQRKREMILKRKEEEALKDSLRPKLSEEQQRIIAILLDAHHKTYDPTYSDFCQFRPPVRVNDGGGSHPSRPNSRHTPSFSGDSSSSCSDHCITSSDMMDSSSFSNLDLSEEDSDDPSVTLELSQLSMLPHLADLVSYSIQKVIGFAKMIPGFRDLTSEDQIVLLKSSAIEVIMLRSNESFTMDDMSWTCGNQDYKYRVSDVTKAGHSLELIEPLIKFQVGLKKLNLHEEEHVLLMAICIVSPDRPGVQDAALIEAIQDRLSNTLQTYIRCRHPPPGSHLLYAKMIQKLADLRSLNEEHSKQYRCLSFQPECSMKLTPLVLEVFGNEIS
# In short: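 HepG2 cells were transiently transfected with multiple GAL4-UAS reporter units, so signal reflects exogenous chimeric receptor-Gal4 activity. After 24 h compound exposure, reporter mRNA was measured by RT-PCR, fluorescent labelling and capillary electrophoresis, fitted for gain of signal versus DMSO.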
# [19] = BSK_3C_SRB: Viability Assessment in the BioMAP Diversity Plus: 3C Assay (AID 2283023); details: primary human endothelial cells (HUVEC);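 further: fitted both ways against DMSO so a hit may be signal rise or drop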
# In short: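 Primary human umbilical vein endothelial cells in the 3C system were read 24 h after compound dosing. Total protein was stained with 0.1% sulforhodamine B after 10% TCA fixation and read at 560 nm, with bidirectional fitting against DMSO as baseline.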
# [20] = BSK_BE3C_SRB: Viability Assessment in the BioMAP Diversity Plus: BE3C Assay (AID 2283028); details: primary human bronchial epithelial cells;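 on AC50: fitted both ways so AC50 may mark signal gain or loss versus DMSO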
# In short: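 Human primary bronchial epithelial cells were exposed to test chemicals for 24 h. Total protein in parallel cultures was then measured by staining with 0.1% sulforhodamine B after 10% TCA fixation, with absorbance read at 560 nm. Activity was fitted bidirectionally against DMSO.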
smiles,measurement,setting,value
CC(C)N(C(=O)COc1nnc(C(F)(F)F)s1)c1ccc(F)cc1,outcome,[1],inactive
same,outcome,[2],inactive
same,outcome,[3],inactive
same,outcome,[4],inactive
same,AC50,[5],11.1 µM (active)
same,outcome,[6],inactive
same,outcome,[7],inactive
same,outcome,[8],inactive
same,outcome,[9],inactive
same,outcome,[10],inactive
same,outcome,[11],inactive
same,outcome,[12],inactive
same,outcome,[13],inactive
same,outcome,[14],inactive
same,outcome,[15],inactive
same,outcome,[16],inactive
COc1nn(CSP(=S)(OC)OC)c(=O)s1,outcome,[1],inactive
same,outcome,[2],inactive
same,outcome,[3],inactive
same,outcome,[4],inactive
same,outcome,[5],inactive
same,outcome,[6],inactive
same,outcome,[7],inactive
same,outcome,[8],inactive
same,outcome,[9],inactive
same,outcome,[10],inactive
same,outcome,[11],inactive
same,outcome,[12],inactive
same,outcome,[17],inactive
same,outcome,[13],inactive
same,outcome,[14],inactive
same,outcome,[15],inactive
same,outcome,[16],inactive
CCOc1nc(NC)nc(NC(=O)NS(=O)(=O)c2ccccc2C(=O)OC)n1,outcome,[1],inactive
same,outcome,[2],inactive
same,outcome,[3],inactive
same,outcome,[4],inactive
same,outcome,[5],inactive
same,outcome,[6],inactive
same,outcome,[7],inactive
same,outcome,[8],inactive
same,outcome,[9],inactive
same,outcome,[10],inactive
same,outcome,[11],inactive
same,outcome,[12],inactive
same,outcome,[13],inactive
same,outcome,[14],inactive
same,outcome,[15],inactive
same,outcome,[16],inactive
CCS(=O)(=O)c1cccnc1S(=O)(=O)NC(=O)Nc1nc(OC)cc(OC)n1,outcome,[1],inactive
same,outcome,[2],inactive
same,outcome,[18],inactive
same,outcome,[3],inactive
same,outcome,[4],inactive
same,outcome,[5],inactive
same,outcome,[6],inactive
same,outcome,[7],inactive
same,outcome,[8],inactive
same,outcome,[9],inactive
same,outcome,[10],inactive
same,outcome,[11],inactive
same,outcome,[12],inactive
same,outcome,[13],inactive
same,outcome,[14],inactive
same,outcome,[15],inactive
same,outcome,[16],inactive
COP(=O)(OC)OC=C(Cl)Cl,outcome,[1],inactive
same,outcome,[2],inactive
same,outcome,[19],inactive
same,outcome,[3],inactive
same,AC50,[4],9.8 µM (active)
same,AC50,[5],16.8 µM (active)
same,outcome,[6],inactive
same,outcome,[20],inactive
same,outcome,[7],inactive
same,outcome,[8],inactive
same,outcome,[9],inactive
same,outcome,[10],inactive
same,outcome,[11],inactive
same,outcome,[12],inactive
same,outcome,[17],inactive
same,outcome,[13],inactive
same,AC50,[14],20 µM (active)
same,outcome,[15],inactive
same,AC50,[16],6.12 µM (active)
Oc1ccc(Cl)cc1Cc1ccccc1,AC50,[1],33.6 µM (active) [middle of 7 runs]
same,AC50,[2],36.8 µM (active) [middle of 7 runs]
same,AC50,[3],32.8 µM (active) [middle of 7 runs]
same,AC50,[4],37.9 µM (active) and 14.7 µM (active) and 20 µM (active)
same,AC50,[5],28.2 µM (active) [middle of 7 runs]
same,AC50,[6],28.1 µM (active) [middle of 7 runs]
same,AC50,[20],34.7 µM (active) [middle of 5 runs]
same,AC50,[7],31.8 µM (active) [middle of 5 runs]
same,outcome,[7],inactive
same,AC50,[8],34 µM (active) [middle of 7 runs]
same,AC50,[9],23.8 µM (active)
same,outcome,[9],inactive
same,AC50,[10],34.7 µM (active) [middle of 7 runs]
same,AC50,[11],31 µM (active) [middle of 6 runs]
same,AC50,[12],35.3 µM (active) [middle of 7 runs]
same,AC50,[17],37.3 µM (active) [middle of 7 runs]
same,AC50,[13],33.9 µM (active) [middle of 7 runs]
same,AC50,[14],34.4 µM (active) [middle of 7 runs]
same,AC50,[15],36.3 µM (active) [middle of 7 runs]
same,AC50,[16],32.1 µM (active) [middle of 7 runs]
